The values that follow come from PubChem BioAssay (NCI).

Assay [1] can be described thus: NCI Yeast Anticancer Drug Screen. Data for the rad50 strain (AID 155).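 Also: 0% = growth of vehicle-only cultures of the same strain.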 Particulars: S. cerevisiae rad50 strain growth inhibition, hits give high values. The essentials:
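A DNA repair-deficient yeast mutant serves as the test organism; compound-induced growth inhibition is calculated against vehicle-treated cells.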

Assay [2] in a line: NCI Yeast Anticancer Drug Screen. Data for the mec2-1 strain (AID 157). The note with it: S. cerevisiae mec2-1 strain, hits give high values. Summed up:
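Readout is yeast growth inhibition, normalised to vehicle-treated controls, in the mec2-1 strain exposed to compound.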

A short description of assay [3]: NCI Yeast Anticancer Drug Screen. Data for the sgs1 mgt1 strain (AID 161).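 Also: 0% = growth of cultures given vehicle only.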 Particulars: S. cerevisiae sgs1 mgt1 strain, hits give high values. The essentials:
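Growth of a repair-deficient yeast mutant was monitored after compound treatment and expressed as inhibition relative to vehicle-treated cultures.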

Assay [4] can be described thus: NCI Yeast Anticancer Drug Screen. Data for the cln2 rad14 strain (AID 165).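 Also: 0% = growth equal to vehicle treated cultures.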 Particulars: S. cerevisiae cln2 rad14 strain, hits give high values. Summed up:
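Relative to vehicle controls, growth inhibition of compound-treated cln2 rad14 yeast was recorded.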

Assay [5] can be described thus: NCI Yeast Anticancer Drug Screen. Data for the bub3 strain (AID 167). Particulars: S. cerevisiae bub3 mutant strain, hits give high values. The essentials:
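Inhibition values come from growth of compound-treated mutant yeast normalised to vehicle-treated controls.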

The nature of assay [6]: NCI Yeast Anticancer Drug Screen. Data for the mlh1 rad18 strain (AID 175). The note with it: S. cerevisiae mlh1 rad18 strain growth inhibition, hits give high values. Summed up:
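Test agents were incubated with a yeast strain of defined genotype (DNA damage repair defect). Inhibition of growth was derived by comparison with vehicle-exposed cultures.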

Setting [7] is: at 5.0 µM (retest, dose inferred, filed as 0.5).
Where [8] appears, read: at 50.0 µM (retest, dose inferred, filed as 5.0).

About 79,000 compounds went through this panel and 15% of them were active in at least one assay; those are over-represented in the sample as a whole. A number with no mark means an inactive call. The source made the active and inactive calls. Rule as the data show it: active = growth inhibition above about 70%; inactive = the rest.

In the case of `O=S1(=O)CC=C1c1ccccc1`, the growth inhibition in assay [1] (setting [7]) is 8%; in assay [1] (setting [8]) it was 78% (active); in assay [1] (at 50.0 µM), 96.3% (active); in assay [2] (setting [7]), 8%; in assay [2] (setting [8]), 92% (active); in assay [2] (at 50.0 µM), 96.5% (active). Besides, the growth inhibition was 7% in assay [3] (setting [7]); 89% (active) in assay [3] (setting [8]); 94.8% (active) in assay [3] (at 50.0 µM); 5% in assay [4] (setting [7]); 61% in assay [4] (setting [8]); 73.8% (active) in assay [4] (at 50.0 µM). Also, the growth inhibition is 2% in assay [5] (setting [7]); 84% (active) in assay [5] (setting [8]); 95.2% (active) in assay [5] (at 50.0 µM); 2% in assay [6] (setting [7]); 92% (active) in assay [6] (setting [8]); 97.7% (active) in assay [6] (at 50.0 µM).
`CCOC(=O)C(=N\Nc1cccc(C)c1C)/C(C)=N\NC(N)=S`: the growth inhibition is 3% in assay [1] (setting [7]); 35% in assay [1] (setting [8]); 70.2% (active) in assay [1] (at 50.0 µM); 9% in assay [2] (setting [7]); 56% in assay [2] (setting [8]); 38.2% in assay [2] (at 50.0 µM). Further, the growth inhibition in assay [3] (setting [7]) is 32%; in assay [3] (setting [8]), 76% (active); in assay [3] (at 50.0 µM), 75.8% (active); in assay [4] (setting [7]) it was -6%; in assay [4] (setting [8]), 14%; in assay [4] (at 50.0 µM), 64.1%. Further, the growth inhibition in assay [5] (setting [7]) is 3%; in assay [5] (setting [8]) it was 34%; in assay [5] (at 50.0 µM), 59.7%; in assay [6] (setting [7]), 30%; in assay [6] (setting [8]), 81% (active); in assay [6] (at 50.0 µM) it was 81.1% (active).
Take `O=C(O)C(Br)C(Br)C(=O)Nc1ccc(Cl)c(Cl)c1` (stereo not given): the growth inhibition was 91% (active) in assay [1] (setting [7]); 99% (active) in assay [1] (setting [8]); 96.3% (active) in assay [1] (at 50.0 µM); 52% in assay [2] (setting [7]); 99% (active) in assay [2] (setting [8]); 98.1% (active) in assay [2] (at 50.0 µM). For the same compound, the growth inhibition in assay [3] (setting [7]) was 85% (active); in assay [3] (setting [8]) it was 99% (active); in assay [3] (at 50.0 µM) it was 96.8% (active); in assay [4] (setting [7]), 25%; in assay [4] (setting [8]), 99% (active); in assay [4] (at 50.0 µM), 84.7% (active). In addition, the growth inhibition in assay [5] (setting [7]) was 96% (active); in assay [5] (setting [8]), 100% (active); in assay [5] (at 50.0 µM) it was 98.8% (active); in assay [6] (setting [7]) it was 48%; in assay [6] (setting [8]), 99% (active); in assay [6] (at 50.0 µM) it was 96% (active).
As to `CCOC(=O)C(=CCC1NCCc2c1[nH]c1ccccc21)C(=O)OCC` (stereo not given), the growth inhibition was 23% in assay [1] (setting [7]); 93% (active) in assay [1] (setting [8]); 91.2% (active) in assay [1] (at 50.0 µM); 29% in assay [2] (setting [7]); 97% (active) in assay [2] (setting [8]); 91.7% (active) in assay [2] (at 50.0 µM). Further, the growth inhibition in assay [3] (setting [7]) is 29%; in assay [3] (setting [8]), 63%; in assay [3] (at 50.0 µM) it was 93.5% (active); in assay [4] (setting [7]), 28%; in assay [4] (setting [8]), 59%; in assay [4] (at 50.0 µM) it was 92.2% (active). Moreover, the growth inhibition is 30% in assay [5] (setting [7]); 98% (active) in assay [5] (setting [8]); 92.4% (active) in assay [5] (at 50.0 µM); 41% in assay [6] (setting [7]); 97% (active) in assay [6] (setting [8]); 91.6% (active) in assay [6] (at 50.0 µM).
For the compound `C/C=C/C(=O)NCC(C(C)C)/[N+]([O-])=N/O` (stereo not given), the growth inhibition in assay [1] (setting [7]) was 94% (active); in assay [1] (setting [8]), 95% (active); in assay [1] (at 50.0 µM), 91.8% (active); in assay [2] (setting [7]) it was 95% (active); in assay [2] (setting [8]), 95% (active); in assay [2] (at 50.0 µM) it was 93.3% (active). The growth inhibition in assay [3] (setting [7]) is 97% (active); in assay [3] (setting [8]) it was 97% (active); in assay [3] (at 50.0 µM), 93.3% (active); in assay [4] (setting [7]), 80% (active); in assay [4] (setting [8]) it was 82% (active); in assay [4] (at 50.0 µM) it was 91.2% (active). Also, the growth inhibition in assay [5] (setting [7]) is 87% (active); in assay [5] (setting [8]), 86% (active); in assay [5] (at 50.0 µM) it was 91.8% (active); in assay [6] (setting [7]), 97% (active); in assay [6] (setting [8]), 97% (active); in assay [6] (at 50.0 µM), 91.9% (active).
Take `CC(=O)OC1COC(n2ccc3cc(Br)c([N+](=O)[O-])cc32)C(OC(C)=O)C1OC(C)=O` (stereo not given): the growth inhibition is -16% in assay [1] (setting [7]); 2% in assay [1] (setting [8]); 69.7% in assay [1] (at 50.0 µM); -5% in assay [2] (setting [7]); 8% in assay [2] (setting [8]); 4.55% in assay [2] (at 50.0 µM). For the same compound, the growth inhibition in assay [3] (setting [7]) was -25%; in assay [3] (setting [8]), 47%; in assay [3] (at 50.0 µM), 78% (active); in assay [4] (setting [7]) it was -45%; in assay [4] (setting [8]), 3%; in assay [4] (at 50.0 µM), 5.45%. In addition, the growth inhibition in assay [5] (setting [7]) was -23%; in assay [5] (setting [8]), 71% (active); in assay [5] (at 50.0 µM), 83.5% (active); in assay [6] (setting [7]) it was -27%; in assay [6] (setting [8]) it was 36%; in assay [6] (at 50.0 µM), 47.9%.
With `CN(C)c1nc(-c2ccccc2)cc(-c2ccc(O)cc2)n1`, the growth inhibition was 14% in assay [1] (setting [7]); 93% (active) in assay [1] (setting [8]); 36.8% in assay [1] (at 50.0 µM); -10% in assay [2] (setting [7]); 27% in assay [2] (setting [8]); 13.7% in assay [2] (at 50.0 µM). For the same compound, the growth inhibition in assay [3] (setting [7]) is 22%; in assay [3] (setting [8]), 92% (active); in assay [3] (at 50.0 µM), 45.9%; in assay [4] (setting [7]), 22%; in assay [4] (setting [8]), 48%; in assay [4] (at 50.0 µM), 45.5%. For the same compound, the growth inhibition was -2% in assay [5] (setting [7]); 77% (active) in assay [5] (setting [8]); 60.5% in assay [5] (at 50.0 µM); 24% in assay [6] (setting [7]); 88% (active) in assay [6] (setting [8]); 68.2% in assay [6] (at 50.0 µM).
On to `CC(=O)Nc1cccc2c1ccc1ccc3ccccc3c12`, for which the growth inhibition in assay [1] (setting [7]) is 13%; in assay [1] (setting [8]), 21%; in assay [1] (at 50.0 µM), 77.3% (active); in assay [2] (setting [7]), -1%; in assay [2] (setting [8]), 9%; in assay [2] (at 50.0 µM), 61.2%. Further, the growth inhibition is 4% in assay [3] (setting [7]); 20% in assay [3] (setting [8]); 71.2% (active) in assay [3] (at 50.0 µM); -12% in assay [4] (setting [7]); -11% in assay [4] (setting [8]); -3.25% in assay [4] (at 50.0 µM). Moreover, the growth inhibition in assay [5] (setting [7]) is 3%; in assay [5] (setting [8]) it was -1%; in assay [5] (at 50.0 µM), 5.75%; in assay [6] (setting [7]) it was 32%; in assay [6] (setting [8]), 52%; in assay [6] (at 50.0 µM), 71% (active).
Consider `O=C(O)/C(=C/c1ccccc1)c1ccc2ccccc2c1Br`, for which the growth inhibition in assay [1] (setting [7]) was 11%; in assay [1] (setting [8]), 99% (active); in assay [1] (at 50.0 µM), 99.6% (active); in assay [2] (setting [7]), 1%; in assay [2] (setting [8]) it was 100% (active); in assay [2] (at 50.0 µM), 99.7% (active). The growth inhibition in assay [3] (setting [7]) is 7%; in assay [3] (setting [8]) it was 100% (active); in assay [3] (at 50.0 µM) it was 99.7% (active); in assay [4] (setting [7]) it was -18%; in assay [4] (setting [8]) it was 99% (active); in assay [4] (at 50.0 µM), 99.2% (active). Moreover, the growth inhibition in assay [5] (setting [7]) was -10%; in assay [5] (setting [8]), 99% (active); in assay [5] (at 50.0 µM) it was 99.7% (active); in assay [6] (setting [7]), 33%; in assay [6] (setting [8]) it was 99% (active); in assay [6] (at 50.0 µM) it was 99.7% (active).
As to `O=C(n1c2ccccc2c2n[nH]c(=S)nc21)C(F)(F)F`, the growth inhibition was 1% in assay [1] (setting [7]); -6% in assay [1] (setting [8]); 82.7% (active) in assay [1] (at 50.0 µM); 0% in assay [2] (setting [7]); -2% in assay [2] (setting [8]); 39.1% in assay [2] (at 50.0 µM). In addition, the growth inhibition in assay [3] (setting [7]) is -3%; in assay [3] (setting [8]), -2%; in assay [3] (at 50.0 µM) it was 83.5% (active); in assay [4] (setting [7]) it was -2%; in assay [4] (setting [8]) it was -2%; in assay [4] (at 50.0 µM), 25.3%. In addition, the growth inhibition in assay [5] (setting [7]) is 3%; in assay [5] (setting [8]) it was -1%; in assay [5] (at 50.0 µM) it was 52.8%; in assay [6] (setting [7]) it was -5%; in assay [6] (setting [8]) it was 0%; in assay [6] (at 50.0 µM), 89.3% (active).
